Our source for the Potency and activity change, negative = inhibition values is PubChem BioAssay AID2551 (National Center for Advancing Translational Sciences (NCATS), 2010).

Out of some 310,000 compounds screened, about 17,000 (5.5%) were called active. Entries that show only a call come without a potency. Inconclusive results (about 11%) are left out. Many of the other results were omitted from the sample, so actives are more common in it than they were. Values without a mark were called inactive. Calls come from the whole dose curve; as a rule, active = well fitted inhibition curve with a large enough effect; inconclusive = small, poorly fitted or top-dose-only effect, or effect the other way; inactive = no such curve, though single readings can be large or run the other way.
Potency is the fitted concentration of half-maximal effect.

Chain of Nuclear receptor ROR-gamma (Mus musculus) (P51450 whole entry, looked up, the tested form may be a part): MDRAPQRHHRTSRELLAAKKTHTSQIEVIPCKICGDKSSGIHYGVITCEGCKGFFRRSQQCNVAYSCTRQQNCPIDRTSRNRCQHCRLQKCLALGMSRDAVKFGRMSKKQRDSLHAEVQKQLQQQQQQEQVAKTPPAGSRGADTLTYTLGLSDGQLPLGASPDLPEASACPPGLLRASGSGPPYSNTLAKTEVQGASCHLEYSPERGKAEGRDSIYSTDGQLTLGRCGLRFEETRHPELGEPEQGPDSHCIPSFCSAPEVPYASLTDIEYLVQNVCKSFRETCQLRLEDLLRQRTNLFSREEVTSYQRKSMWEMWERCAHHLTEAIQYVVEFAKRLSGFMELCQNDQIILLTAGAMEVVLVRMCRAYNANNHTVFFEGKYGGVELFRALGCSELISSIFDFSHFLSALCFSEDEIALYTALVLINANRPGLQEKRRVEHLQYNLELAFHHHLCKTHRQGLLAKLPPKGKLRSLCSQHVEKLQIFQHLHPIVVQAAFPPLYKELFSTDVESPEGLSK

The assay concerns the target Nuclear receptor ROR-gamma (Mus musculus) (UniProt P51450). The assay can be described thus: qHTS for inhibitors of ROR gamma transcriptional activity. Note: nearly all actives have a fitted effect of over 60% in size. Conditions: Drosophila S2 Gal4-RORgamma UAS-luciferase reporter, 20 h; series mostly up to 53.6 µM. The source says:
NIH Molecular Libraries Probe Production Network [MLPCN] NIH Chemical Genomics Center [NCGC] MLPCN Grant: R03 DA026211-01 Assay Provider: Dan Littman, New York University Assay Overview: The retinoic acid-related orphan receptor (ROR) gamma is a transcription factor that has a central role in the differentiation of Th17 cells, a subset of T helper cells that secrete the inflammatory cytokines IL-17, IL-17F, and IL-22. Th17 cells have been implicated in graft versus host disease, autoimmune disease and asthma. ROR gamma is induced in naive T helper cells in the presence of TGF-beta combined with IL-6, IL-21, or IL-23, and thereafter directs the expression of the Th17 lineage cytokines. To study the mechanism of action of ROR gamma, an insect cell-based assay was screened. This Drosophila Schneider cell line was stably transfected with two vectors: a gene expressing a fusion of the Gal4 DNA binding domain and ROR gamma transactivation domain under the control of the metallothionine promoter and a Photinus luciferase reporter regulated by the Gal4 binding site enhancer, UAS. […] Small molecule inhibitors of ROR gamma activity are detected by a decrease in luciferase reporter activity.
Assay Protocol Summary: For screening, 600 cells in 4 uL/well were dispensed into white solid 1536-well plates (Grenier) using a solenoid-based dispenser. Following transfer of 23 nL compound or DMSO vehicle by a pin tool, the plates were incubated 1 hr at ambient temperature, and 1 uL/well copper sulfate (700 uM final concentration) was added. The plates were centrifuged 15 s at 1000 RPM and incubated 20 hr at ambient temperature. After addition of 1.5 uL Photinus luciferase detection reagent, the plates were incubated 10 min at ambient temperature and then read by an ViewLux (Perkin Elmer) to detect luminescence. Keywords: NIH Roadmap, MLPCN, MLI, MLSMR, qHTS, NCGC, qHTS, nuclear hormone receptor, retinoic acid-related orphan receptor, ROR gamma
Take `CCOC(=O)c1ccccc1NC(=O)COC(=O)CCC(=O)N1CCOCC1`: the Potency result is “inactive”.

Regarding `COc1cc(/C=N/O)cc(Br)c1OS(=O)(=O)c1ccc(C)cc1`, the Potency was 14.1 µM (active). The same measure, in the same setting: as for `CCN1CCN(CCNC(=O)c2ccc3c(c2)NC(=O)/C(=C\c2ccc(OC)c(OC)c2)S3)CC1`, the entry is “inactive”; as for `CCc1ccccc1NC(=S)N(CCN1CCCCCC1)Cc1ccco1`, 17.8 µM (active); as for `CC1CCCC(C)N1C(=O)CSc1nnnn1C1CCCC1` (stereo unspecified), “inactive”. On the same count and under the same terms, to `CCC(=O)c1ccc(OC(=O)/C=C/c2cc(OC)c(OC)c(OC)c2)cc1` belongs “inactive”; to `CCN(C(=O)CN1C(=O)/C(=C/c2ccc(F)cc2)SC1=S)C1CCS(=O)(=O)C1` (stereo unspecified), “inactive”.

In the case of `c1ccc(CN2CCC(N=C3NN=C(c4ccc5c(c4)OCCO5)CS3)CC2)cc1`, the Potency is 10 µM (active). `CCSc1nc2sc3c(c2c(=O)[nH]1)CC(C)(C)OC3`: the Potency entry is “inactive”. On the same count and under the same terms, as for `NS(=O)(=O)c1ccc(NC(=S)Nc2ccc(Br)c(Cl)c2)cc1`, the entry is “inactive”. Still for that read-out and setting: to `COc1ccc(C(=O)CC(=O)c2ccc(C)cc2)c(O)c1` belongs 10 µM (active); to `NS(=O)(=O)c1ccc(NC(=S)NC(=O)c2cccnc2)cc1`, “inactive”; to `CCCCCC1CC(COc2ccccc2)OC1=O` (stereo unspecified), “inactive”. Turning to `N#CCC(=O)N/N=C/c1cn(Cc2ccc3ccccc3c2)c2ccccc12`, the Potency was 12.6 µM (active). Same read-out and setting: to `Cc1ccc(N2C(=O)C3C4C=CC(CC4)C3C2=O)cc1Br` (stereo unspecified) belongs “inactive”. The same measure, in the same setting: as for `O=C1CCC(C(=O)N2CCC(O)(c3ccccc3)CC2)CN1CCc1ccccc1` (stereo unspecified), the entry is “inactive”.

Consider `CC(C)(C)OC(=O)N1CCC(C(=O)NNC(=O)c2ccc(Cl)cc2Cl)CC1`, for which the Potency entry is “inactive”. Same read-out and setting: as for `Cc1cc(OCC(=O)NCC(O)c2ccccc2)c2c(C)c(C)c(=O)oc2c1` (stereo unspecified), the entry is “inactive”; as for `COc1ccc(CCNS(=O)(=O)c2ccc(Cl)s2)cc1OC`, “inactive”. Turning to `CCOc1ccc2nc(/N=C/c3nc(-c4ccccc4)oc3O)sc2c1`, the activity change, negative = inhibition is -14.9% [at 10 µM].

In the case of `Cc1cccc(C(=O)NC(=S)N(C)C2CCCCC2)c1`, the Potency is 1.78 µM (active). Still for that read-out and setting: as for `Cc1cc(C)c2nc(N(CCN(C)C)C(=O)/C=C/c3cccs3)sc2c1`, the entry is “inactive”. For the compound `CCn1c(SCC(=O)Nc2nc3ccc(OC)cc3s2)nnc1-c1ccoc1C`, the Potency entry was “inactive”. The same measure, in the same setting: as for `COc1cc(OC)c(OC)cc1CN1CCN(C(=O)c2cccc3ccccc23)CC1`, the entry is “inactive”; as for `Cc1ccc(/C=N/NC(=O)C2=NNC(c3ccccc3)(c3ccccc3)C2)c(O)c1`, 1.26 µM (active). Still for that read-out and setting: as for `NC(=O)C1CC(=O)N(c2ccc(OCC(=O)NCc3ccccc3)cc2)C1` (stereo unspecified), the entry is “inactive”; as for `COc1ccc(-c2cn3ccc(C)cc3n2)cc1`, 3.16 µM (active). Same read-out and setting: as for `CC1(C)CC(=O)c2ccc(O)cc2O1`, the entry is “inactive”; as for `Cc1nc([N+](=O)[O-])cn1CC(=O)Nc1ccc(Cl)cc1`, “inactive”; as for `COc1cc(OC)cc(C(=O)NCCSCc2ccc(Cl)cc2)c1`, “inactive”. Consider `COC(=O)c1ccc(S(=O)(=O)N2CCc3ccccc3C2)cc1`, for which the Potency entry is “inactive”. For the compound `CCCCCNC(=O)C1c2ccccc2Oc2ccccc21`, the Potency result is “inactive”. As to `CN(c1ccccc1)S(=O)(=O)c1ccc(C(=O)NCCc2ccccc2)cc1`, the Potency result was “inactive”.

As for `Cc1cc(-c2nnc(SCC(=O)Nc3ccc(F)cc3)n2N)n[nH]1`, the Potency entry is “inactive”. Still for that read-out and setting: to `CCn1nc(NC(=O)c2ccco2)c2cc3ccc(C)cc3nc21` belongs “inactive”; to `Cc1nn(-c2ccccc2)c(Cl)c1/C=C/C(=O)c1ccc(O)cc1`, “inactive”. The same measure, in the same setting: to `COc1ccc(-n2c(-c3ccc(OC)c(OC)c3)n[nH]c2=S)cc1` belongs 11.2 µM (active); to `CCCc1nn2c(=O)cc(CSCC(=O)Nc3cccc(C)c3)nc2s1`, “inactive”.

Turning to `COCCN1CCn2c(nc3cc(NS(C)(=O)=O)ccc32)C1`, the Potency result is “inactive”. Same read-out and setting: to `COc1cccc(CNc2ncc(-c3ccccc3)n2C)c1` belongs “inactive”; to `Cc1cc(C(=O)CCl)c(C)n1CC1COc2ccccc2O1` (stereo unspecified), 10 µM (active); to `COc1ccc(/C=C2/C(=O)N(c3ccccc3)N=C2C)c(OC)c1`, “inactive”. `Cc1cccc(NC(=S)NCc2ccc3[nH]c4c(c3c2)CCCC4)c1`: the Potency was 1.58 µM (active).

Consider `O=C(Nc1cccc(Cl)c1Cl)c1ccccc1NC(=O)C1CC=CCC1C(=O)O` (stereo unspecified), for which the Potency entry was “inactive”. Same read-out and setting: as for `O=C(N/N=C/c1cccc([N+](=O)[O-])c1)c1ccncc1`, the entry is “inactive”. Still for that read-out and setting: to `CCC(=O)NC(=S)Nc1ccc(NC(=O)c2ccco2)c(Cl)c1` belongs 2.51 µM (active); to `O=C(CN(Cc1ccc(Br)cc1)S(=O)(=O)c1ccccc1)NCc1ccncc1`, “inactive”.

For `CC(=O)C1(C)N(O)C(C)(C)C(c2cccs2)=[N+]1[O-]` (stereo unspecified), the Potency is 4.47 µM (active). `O=C(NCc1ccco1)/C(=C/c1ccco1)NC(=O)c1ccccc1`: the Potency entry is “inactive”. For `O=C(CCC1CCN(C(=O)c2cccc(Cl)c2F)CC1)Nc1ccccc1`, the Potency entry is “inactive”.

For `CCC1OC(c2ccc([N+](=O)[O-])cc2)=Nc2ccccc21` (stereo unspecified), the Potency entry was “inactive”.
